Format in all cases: functional
The test system of test [1] is Plasmodium falciparum. Description: GSK_TCMDC: Inhibition of Plasmodium falciparum 3D7 in whole red blood cells, using parasite LDH activity as an index of growth. Test compounds present at 2uM.
The subject of test [2] is Plasmodium falciparum. Description: GSK_TCMDC: Inhibition of Plasmodium falciparum Dd2 in whole red blood cells, using parasite LDH activity as an index of growth. Test compounds present at 2uM.
For a further test, the system named is HepG2. The test can be described thus: GSK_TCMDC: Percent inhibition of human HepG2 cell line. Test compounds present at 10uM.

Drawing on ChEMBL document CHEMBL1157539, “Thousands of chemical starting points for antimalarial lead identification” (Nature, 2010), this text covers Inhibition for 31 compounds.

What is called Inhibition is the change of the read-out against control, counted positive when it falls. A high value points to strong suppression.

On to `Cc1cc(=NN=Cc2cccc(F)c2)c2ccc(F)cc2[nH]1`, for which the Inhibition amounted to 100% with Plasmodium falciparum [1], 99% with Plasmodium falciparum [2] and 2% with HepG2.
As to `CC(=O)Nc1cccc(CNc2cc(C)nc(Nc3ccc(C)cc3)n2)c1`, the Inhibition in the test on Plasmodium falciparum [1] stood at 82%; with Plasmodium falciparum [2], 23%; in the test on HepG2 it was 18%.
For `Cc1nc2c(c(C)nn2C(C)(C)C)c(C)c1CCC(=O)Nc1ccc(CN2CCCC2)cc1`, the Inhibition is recorded as 89% in the test on Plasmodium falciparum [1], 5% in the test on Plasmodium falciparum [2] and 1% with HepG2.
In the case of `Cc1c(-c2ccccc2)ccc2[nH]cc(CC#N)c12`, the Inhibition came to 95% with Plasmodium falciparum [1], 85% in the test with Plasmodium falciparum [2] and 2% in the test with HepG2.
Consider `Cl.OCCNc1nc(Nc2ccc(F)cc2)nc2ccccc12`, for which the Inhibition in the test on Plasmodium falciparum [1] came out at 94%; in the test with Plasmodium falciparum [2], 73%; in the test on HepG2 it was 10%.
In the case of `O=C(CCc1c[nH]cn1)Nc1cccc(-c2cccc(-c3nc4ccccc4[nH]3)c2)c1`, the Inhibition amounted to 100% with Plasmodium falciparum [1], 25% in the test on Plasmodium falciparum [2] and 8% in the test with HepG2.
As to `CCCNc1ccc2nccc(CCN3CCC(NCc4ccc5c(n4)NC(=O)CS5)CC3)c2n1`, the Inhibition in the test with Plasmodium falciparum [1] stood at 100%; in the test on Plasmodium falciparum [2] it was 0%; in the test on HepG2, 24%.
On the same counts, the results for `Clc1ccc(CNCC2CCN(CC3CCCCC3)CC2)cc1Cl` are 92%, 6% and 18%.
Take `CCN(C)CCCn1c(N(C)C)nc2cc(-n3cnc4cc(-c5ccc(Cl)cc5)sc4c3=O)ccc21.O=C(O)C(F)(F)F`: the Inhibition with Plasmodium falciparum [1] amounted to 80%; in the test with Plasmodium falciparum [2], 12%; with HepG2, 83%.
On the same counts, the results for `COc1ccc(CCN2CCC(NCc3cccc(N(C)C)c3)CC2)cc1` are 98%, 7% and 18%.
On the same counts, the results for `CN(C)CCN(C)Cc1nc(-c2ccc3c(Nc4ccc(Oc5ccccc5)cc4)ccnc3c2)cs1` are 100%, 100% and 27%.
With `c1cc2[nH]c(CCCc3nc4cc(C5=N[C@H]6CCCC[C@H]6N5)ccc4[nH]3)nc2cc1C1=N[C@@H]2CCCC[C@@H]2N1`, the figures for the Inhibition with Plasmodium falciparum [1], in the test on Plasmodium falciparum [2] and in the test on HepG2 were 85%, 84% and 10%, respectively.
On to `O=C(c1ccc([N+](=O)[O-])o1)N1CCC(Cc2ccc(C(F)(F)F)cc2)CC1`, for which the values for the Inhibition in the test on Plasmodium falciparum [1], in the test with Plasmodium falciparum [2] and with HepG2 were 100%, 99% and 38%, respectively.
As to `Br.CCOc1ccc(OCCCON2C(=N)N=C(N)NC2(C)C)cc1`, the Inhibition is 97% with Plasmodium falciparum [1], 94% in the test on Plasmodium falciparum [2] and 63% in the test with HepG2.
On to `O=C(Nc1ccc2c(ccn2C2CCCN(Cc3cc(F)cc(F)c3F)CC2)c1)c1ccco1` (stereo not drawn), for which the Inhibition came out at 89% in the test with Plasmodium falciparum [1], 94% with Plasmodium falciparum [2] and 7% in the test with HepG2.
Regarding `Cc1cccc(CCNC(=O)c2cc(Br)cc(N3CCN(c4ccncc4)CC3)c2)c1.O=C(O)C(F)(F)F`, the figures for the Inhibition in the test on Plasmodium falciparum [1], with Plasmodium falciparum [2] and in the test with HepG2 were 96%, 53% and 48%, respectively.
As to `Cc1cc(-c2cnc(N)c(-c3ccc(N4CCN(C)CC4)cc3)c2)cc(C)c1O`, the Inhibition in the test on Plasmodium falciparum [1] came out at 100%; with Plasmodium falciparum [2], 99%; with HepG2, 3%.
For `Oc1cccc(-c2cnc3ccc(NCc4ccc(F)cc4)nn23)c1`, the Inhibition in the test with Plasmodium falciparum [1] turned out to be 91%; in the test with Plasmodium falciparum [2], 66%; in the test with HepG2 it was 0%.
As to `O=C(Nc1cccc(-c2nn3ccccc3c2-c2ccnc(Nc3ccccc3)n2)c1)c1c(F)cccc1F`, the Inhibition in the test on Plasmodium falciparum [1] came to 98%; in the test on Plasmodium falciparum [2] it was 98%; with HepG2, 69%.
In the case of `CCOc1cc(C(=O)NC2CCN(Cc3ccccc3)C2)ccc1-c1nc2cc(Cl)ccc2[nH]1` (stereo not drawn), the Inhibition in the test on Plasmodium falciparum [1] is listed as 98%; in the test on Plasmodium falciparum [2], 60%; with HepG2, 7%.
`O=C(CCc1cccnc1)Nc1cccc(-c2ccc(-c3nc4cc(C(F)(F)F)ccc4[nH]3)s2)c1`: the figures for the Inhibition with Plasmodium falciparum [1], with Plasmodium falciparum [2] and in the test with HepG2 were 89%, 13% and 35%, respectively.
For `Cc1ccc(Cc2c(C)nc3nc(N)nc(N)c3c2C)cc1.Cl`, the Inhibition was 93% in the test on Plasmodium falciparum [1], 1% with Plasmodium falciparum [2] and 60% in the test on HepG2.
Regarding `Cc1[nH]cnc1-c1cccc(NC(=O)c2cc3ccccc3s2)c1`, the Inhibition is recorded as 99% in the test on Plasmodium falciparum [1], 48% in the test on Plasmodium falciparum [2] and 5% in the test on HepG2.
As to `Cl.O=S(=O)(c1ccc(OCc2ccc(Cl)cc2)cc1)c1cc2c(cc1OCc1ccccc1)CCN(C1CCC1)CC2`, the Inhibition with Plasmodium falciparum [1] came to 89%; in the test with Plasmodium falciparum [2] it was 13%; in the test with HepG2, 17%.
Consider `Cc1ccc(-c2cncc(-c3cc(NC4CCN(Cc5ccccc5)CC4)nc(-c4ccccc4)n3)c2)cc1`, for which the values for the Inhibition in the test on Plasmodium falciparum [1], with Plasmodium falciparum [2] and in the test on HepG2 were 100%, 66% and 0%, respectively.
Regarding `O=C(NCCN1CCN(S(=O)(=O)c2ccc(OC3CCNCC3)c(Br)c2)CC1)c1ccc(Cl)c(Cl)c1.O=C(O)C(F)(F)F`, the values for the Inhibition in the test on Plasmodium falciparum [1], in the test on Plasmodium falciparum [2] and in the test on HepG2 were 89%, 0% and 1%, respectively.
On to `COc1cccc2c(NN=Cc3cccc(Cl)c3)cc(C)nc12`, for which the Inhibition turned out to be 100% in the test on Plasmodium falciparum [1], 75% with Plasmodium falciparum [2] and 3% with HepG2.
On the same counts, the results for `CN1CCC(NCc2ccc(-c3ccc(S(=O)(=O)NCc4ccccc4)c(F)c3)cc2)CC1.O=C(O)C(F)(F)F` are 99%, 89% and 53%.
On the same counts, the results for `COc1ccc2nccc([C@@H](O)CN3CCC(NC(=O)C(c4ccsc4)N4CCN(c5ccccc5)CC4)CC3)c2c1` (stereo partly drawn) are 95%, 17% and 24%.
Consider `COc1ccc(CNC2CCN(C)CC2)cc1-c1ccc(S(=O)(=O)NC2CCC2)s1.O=C(O)C(F)(F)F`, for which the Inhibition is 100% in the test with Plasmodium falciparum [1], 94% with Plasmodium falciparum [2] and 32% in the test with HepG2.
In the case of `Cc1ccc(F)c(OC2CCN(c3ccc(C(=O)NC4CC4)cn3)CC2)c1`, the Inhibition in the test on Plasmodium falciparum [1] was determined as 92%; in the test with Plasmodium falciparum [2], 72%; with HepG2, 10%.
